The text below walks through data of PubChem BioAssay.

The test system of one experiment is Sam68 (KHDRBS1). The experiment in a line: compounds binding KHDRBS1 protein – biochemical, small-molecule microarray, 635 nm fluorescence, primary screen (AID 1125).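 Further: score merges 667 nm channel intensity with signal to noise over triplicate slides.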 To be noted: higher = more signal.
Compound `NCCCC[C@@H]1NC(=O)[C@H]2C[C@@H](C(=O)NCc3ccc(F)cc3)[C@@H](c3cccc(OCCO)c3)N2C1=O` came in with a composite z-score of 1.3.

In turn, `Cc1c(NC(=O)/C(C#N)=C/c2ccc(Cl)cc2)c(=O)n(-c2ccccc2)n1C` came in with a composite z-score of 0.396.

`[N-]=[N+]=NCc1ccccc1C[C@]1(C(=O)N2CCOCC2)N=C(c2ccc(OCCCO)cc2)O[C@H]1c1ccccc1CN=[N+]=[N-]` gave a composite z-score of 1.3.

`CCC(CC)C(O)C1C=CC2C(=O)N(C)C(=O)C2N1N1CCCCC1` (stereo unspecified): the composite z-score amounted to 1.31.

With `COCCOC(=O)N1C(=O)[C@@]2(c3cc(C#Cc4ccc(OC)cc4)ccc31)[C@H](c1ccc(OCCO)cc1)N1[C@H](c3ccccc3)[C@H](c3ccccc3)OC(=O)[C@H]1[C@@H]2C(=O)N1CCCCCCC1`, the composite z-score was 1.25.

Another experiment concerns Chordin-like protein 2 (CHRDL2). The experiment in a line: compounds binding chordin-like 2 – biochemical, small-molecule microarray, 635 nm fluorescence, primary screen (AID 1126).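 Further: printed compound slides probed with Chrdl2 protein at 4 µg/mL for 1 h at 4 C; score merges 667 nm emission intensity with signal to noise over three replicate slides.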 Particulars: fluorescence 635 nm, higher = more signal.
For `NC(=O)NCC#Cc1ccc2c(c1)[C@]1(C(=O)N2)[C@H](C(=O)N2CCCCCCC2)[C@H]2C(=O)O[C@H](c3ccccc3)[C@H](c3ccccc3)N2[C@@H]1c1ccc(O)cc1`, the composite z-score was 1.2.

The compound `COCCOC(=O)N1C(=O)[C@@]2(c3cc(C#CC4=CCCCC4)ccc31)[C@H](C(=O)N1CCN(c3ncccn3)CC1)[C@H]1C(=O)O[C@H](c3ccccc3)[C@H](c3ccccc3)N1[C@@H]2c1ccccc1OCCO` came in with a composite z-score of 0.277.

The compound `COCCOC(=O)N1C(=O)[C@@]2(c3cc(C#CC4(O)CCCCCC4)ccc31)[C@H](c1ccccc1OCCO)N1[C@H](c3ccccc3)[C@H](c3ccccc3)OC(=O)[C@H]1[C@@H]2C(=O)N1CCCCCCC1` yielded a composite z-score of 0.905.

Compound `CCCCC=C[C@@H](NC(=O)c1ccc(C(F)(F)F)cc1)c1ccccc1` gave a composite z-score of -0.94.

In the case of `C=CCC(OC(C)=O)[C@@H]1[C@@H](N(Cc2ccc(-c3ccccc3)cc2)C(=O)c2ccc(C)cc2)c2cc(OCCCO)ccc2N1C(=O)c1ccc2ccccc2c1` (stereo partly specified), the composite z-score came out at 0.0542.

For the compound `CCCCC(=C=CC[C@@H](O)c1cccc(OCCO)c1)CCO`, the composite z-score is -0.596.

Consider `CCOC(=O)C[C@H]1[C@H](OC(=O)Cc2ccc3c(c2)OCO3)[C@@H](NC(=O)c2ccccc2)c2cc(OCCCO)ccc2N1C(=O)Cc1ccc(OC)cc1`, for which the composite z-score was -0.302.

In the case of `CCCCN1CC=CC23O[C@@H]4C=CCOC(=O)[C@@H]4[C@H]2C(=O)N(C(CO)C(C)C)[C@@H]3C1=O` (stereo partly specified), the composite z-score is -0.0407.

The compound `COC(=O)[C@@]1(Cc2ccc(OC)cc2)[C@@H]2[C@@H](CC(=O)[C@H]2CC(=O)C(=O)N2CCCC2)CN1C(=O)c1ccccc1` had a composite z-score of 0.251.

`COC(=O)c1c(CC[C@@H](CO)NC(=O)N[C@@H](Cc2ccccc2)Cn2cc(-c3cncn3C)nn2)oc(C(C)=O)c1C(=O)OC` gave a composite z-score of -0.722.

For the compound `C=CCC(OC(C)=O)[C@@H]1[C@@H](N(Cc2ccc(-c3cccc(C(F)(F)F)c3)o2)C(=O)c2cccc3ccccc23)c2cc(OCCCO)ccc2N1C(=O)c1ccc2ccccc2n1` (stereo partly specified), the composite z-score came out at 0.328.

Take `CC(=O)NCCCC[C@@H]1NC(=O)[C@H]2C[C@@H](C(=O)NCCCCCC[N+](C)(C)C)[C@@H](c3ccc(O)cc3)N2C1=O`: the composite z-score turned out to be 1.4.

`N#Cc1ccc(C(O)C2C=CC3C(=O)NC(=O)C3N2Nc2ccccn2)cc1` (stereo unspecified) yielded a composite z-score of 0.31.

`C=CCNC(=O)[C@H]1[C@@H]2C(=O)O[C@@H](c3ccccc3)[C@@H](c3ccccc3)N2[C@@H](c2ccccc2OCCO)[C@]12C(=O)N(C(=O)OCCOC)c1ccccc12` came in with a composite z-score of 0.414.

Compound `C=CC[C@]1(C(=O)NCc2ccccc2)COC(c2ccc(OCCCO)cc2)=N1` displayed a composite z-score of -0.623.

The compound `COc1cc2c(cc1O)C(C1CC1)N(Cc1ccc([N+](=O)[O-])o1)CC2` (stereo unspecified) gave a composite z-score of -0.465.

On to `CCOC(=O)C[C@H]1[C@H](OC(=O)c2ccc(C(=O)c3ccccc3)cc2)[C@@H](NC(=O)c2ccc3ccccc3c2)c2cc(OCCCO)ccc2N1C(=O)c1ccc2ccccc2n1`, for which the composite z-score came out at 0.345.

`CC(C)(C)N1CC=CC23O[C@@H]4/C=C\CCCOC(=O)C4[C@H]2C(=O)N(CCCCCCO)[C@@H]3C1=O` (stereo partly specified) returned a composite z-score of -1.25.

For `CCC[C@@H]1C=C(C(=O)OCC)[C@H](c2ccccc2)N1S(=O)(=O)c1ccc(C)cc1`, the composite z-score worked out at 0.0538.

`O=C1OCCC=C[C@H]2OC34C=CCN(CCN5CCOCC5)C(=O)[C@H]3N(CCCO)C(=O)[C@@H]4C12` (stereo partly specified) showed a composite z-score of -0.794.

`CCOC(=O)C1=C[C@@H](C(C)(C)C)N(S(=O)(=O)c2ccc(C)cc2)[C@H]1c1ccccc1Cl`: the composite z-score was -0.584.

In turn, `C[C@H]1C2[C@H](Cc3ccccc3)NC(=O)[C@]23C(=O)NCC(=O)N2CCC[C@H]2C(=O)NC/C=C\C/C=C/C3[C@@H]2O[C@]12C` (stereo partly specified) yielded a composite z-score of 0.486.

Turning to `COc1ccc([Si](C)(C)[C@@H]2[C@@H](CCO)O[C@]3(C(=O)N(Cc4ccccc4)c4ccc(N5C(=O)c6ccccc6Oc6ccccc65)cc43)[C@H]2C)cc1`, the composite z-score is -1.36.

Regarding `COCCOC(=O)N1C(=O)[C@@]2(c3ccccc31)[C@H](C(N)=O)[C@H]1C(=O)O[C@H](c3ccccc3)[C@H](c3ccccc3)N1[C@@H]2c1ccc(OCCO)cc1`, the composite z-score was 0.33.

The compound `COCCCNC(=O)[C@@H]1c2ccccc2C(=O)N(Cc2cc(C(F)(F)F)cc(C(F)(F)F)c2)[C@H]1c1ccc(CO)cc1` showed a composite z-score of -0.716.

Take `NCCCC[C@@H]1NC(=O)[C@H]2C[C@@H](C(=O)NCc3ccc(F)cc3)[C@@H](c3ccc(O)cc3)N2C1=O`: the composite z-score is 0.521.

In the case of `CC(C)C[C@@H]1NC(=O)[C@H]2C[C@@H](C(=O)NCCCCCNC(=O)CS)[C@@H](c3ccc(O)cc3)N2C1=O`, the composite z-score turned out to be 0.795.

Compound `COC(=O)C(CC#Cc1ccc2c(c1)[C@]1(C(=O)N2)[C@H](c2ccc(O)cc2)N2[C@H](c3ccccc3)[C@H](c3ccccc3)OC(=O)[C@H]2[C@@H]1C(=O)N1CCc2cc(OC)c(OC)cc2C1)C(=O)OC` showed a composite z-score of 0.64.

In the case of `C=CCNC(=O)[C@@H]1[C@H]2C(=O)O[C@H](c3ccccc3)[C@H](c3ccccc3)N2[C@H](c2ccccc2OCCO)[C@@]12C(=O)N(C(=O)OCCOC)c1ccc(C#CCCO)cc12`, the composite z-score came out at 0.0117.

On to `COc1ccc(CCNC(=O)[C@@]2(Sc3ccc(C)cc3)CC(=O)N(Cc3cc(C(F)(F)F)cc(C(F)(F)F)c3)[C@@H]2c2ccc(CO)cc2)cc1`, for which the composite z-score is -2.73.

In turn, `Cc1ccccc1C(O)C1C=CC2C(=O)N(c3ccccc3)C(=O)C2N1Nc1ccccc1F` (stereo unspecified) came in with a composite z-score of -0.52.

`NCCCC[C@@H]1NC(=O)[C@H]2C[C@@H](C(=O)NCc3ccc(F)cc3)[C@@H](c3cccc(OCCO)c3)N2C1=O` came in with a composite z-score of 1.47.

For the compound `Cc1c(NC(=O)/C(C#N)=C/c2ccc(Cl)cc2)c(=O)n(-c2ccccc2)n1C`, the composite z-score stood at 0.122.

`[N-]=[N+]=NCc1ccccc1C[C@]1(C(=O)N2CCOCC2)N=C(c2ccc(OCCCO)cc2)O[C@H]1c1ccccc1CN=[N+]=[N-]` yielded a composite z-score of -0.655.

`CCC(CC)C(O)C1C=CC2C(=O)N(C)C(=O)C2N1N1CCCCC1` (stereo unspecified): the composite z-score amounted to 0.0277.

`COCCOC(=O)N1C(=O)[C@@]2(c3cc(C#Cc4ccc(OC)cc4)ccc31)[C@H](c1ccc(OCCO)cc1)N1[C@H](c3ccccc3)[C@H](c3ccccc3)OC(=O)[C@H]1[C@@H]2C(=O)N1CCCCCCC1` yielded a composite z-score of 1.31.
